# This is part of a sample that, as a whole, favours compounds with a hit. Of some 79,000 tested, about 15% had one in any assay. Unmarked numbers belong to inactive results. Activity calls are given as the source filed them. No stated cut-off is given here; in the data, active means growth inhibition above about 70%; inactive means the rest. Where a SMILES comes first, the peptide text is derived from it. [ ]: non-standard residue; d: D form. The star is where a group is joined. Cbz = O=C(OCc1ccccc1)*; Nva = CCC[CH](N)C(=O)O
# Key:
# [1] = NCI Yeast Anticancer Drug Screen. Data for the rad50 strain (AID 155);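 further: 0% = growth of vehicle-only cultures of the same strain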; conditions: S. cerevisiae rad50 strain growth inhibition; at 50.0 µM; hits give high values
# Procedure, shortened: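 Compounds were tested on a yeast strain with an engineered DNA damage repair alteration; the reported value is growth inhibition normalised to vehicle treatment.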
# [2] = NCI Yeast Anticancer Drug Screen. Data for the mec2-1 strain (AID 157); conditions: S. cerevisiae mec2-1 strain, at 50.0 µM, hits give high values
# Procedure, shortened: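 Mutant yeast (mec2-1) grown with compound; growth inhibition relative to vehicle control reported.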
# [3] = NCI Yeast Anticancer Drug Screen. Data for the sgs1 mgt1 strain (AID 161);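 further: 0% = growth of cultures given vehicle only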; conditions: S. cerevisiae sgs1 mgt1 strain, at 50.0 µM, hits give high values
# Procedure, shortened: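 Percent growth inhibition was derived by comparing compound-exposed mutant yeast with vehicle-exposed cultures. The strain carries alterations in DNA damage repair.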
# [4] = NCI Yeast Anticancer Drug Screen. Data for the cln2 rad14 strain (AID 165);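 further: 0% = growth equal to vehicle treated cultures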; conditions: S. cerevisiae cln2 rad14 strain, at 50.0 µM, hits give high values
# Procedure, shortened: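 Readout is yeast growth inhibition versus vehicle-treated controls, using a strain with cln2 and rad14 alterations exposed to compound.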
# [5] = NCI Yeast Anticancer Drug Screen. Data for the bub3 strain (AID 167); conditions: S. cerevisiae bub3 mutant strain, at 50.0 µM, hits give high values
# Procedure, shortened: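 Growth of a checkpoint-deficient yeast mutant is measured after compound exposure. Values represent inhibition relative to vehicle.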
# [6] = NCI Yeast Anticancer Drug Screen. Data for the mlh1 rad18 strain (AID 175); conditions: S. cerevisiae mlh1 rad18 strain growth inhibition; at 50.0 µM; hits give high values
# Procedure, shortened: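 Genetically defined yeast (DNA repair-deficient) exposed to compounds; growth inhibition determined relative to vehicle.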
Compound,growth inhibition [1],growth inhibition [2],growth inhibition [3],growth inhibition [4],growth inhibition [5],growth inhibition [6]
OC1CCCC1c1ccccc1 (stereo unspecified),6.4%,-24.4%,-11.9%,-7.55%,-3.7%,4.45%
COc1cc(OC)c(OCc2ccccc2)c(OC)c1,12.2%,0.25%,-0.25%,2.45%,-2.5%,-17.2%
COc1ccc(Br)cc1/C=N/N=C/c1cc(Br)ccc1OC,-0.2%,-21.6%,1.5%,20.9%,21.5%,23.4%
COc1cc(C(=O)N2CCCCCCC2)cc(OC)c1OC,-13.8%,38.5%,10.9%,-19.7%,28.7%,-6.45%
COC(=O)n1sc(SC)nc1=N,3.75%,-3.95%,-8.9%,-14.3%,-17.1%,3.55%
Clc1ccccc1OCc1cnc[nH]1,-4.05%,-23.7%,-14.9%,6.2%,-9.85%,-8.7%
COc1ccc2c(c1)[n+]([O-])c(/C(C)=N/NC(=O)c1ccccc1O)c(C)[n+]2[O-],16.2%,-3.9%,9.45%,-106%,-3.35%,0.7%
CC(c1ccccc1)C1(C)NC(=O)NC1=O (stereo unspecified),-12.4%,-24.7%,-2.1%,-4.1%,6.55%,-10.1%
COc1cccc(N=Nc2c(-c3ccccc3)nn(C(=S)S)c2C)c1,-2.6%,0.6%,17.6%,-192%,19.3%,20.6%
Cc1ccc2cccnc2c1,21.9%,-4.6%,-0.95%,11.2%,2.85%,5%
Cc1cc2c(c3c1c(=O)c1ccccc1n3C)C=CC(C)(C)O2,-5.05%,-0.2%,9.95%,3.35%,14.4%,-8.9%
CCCCCCCCCCCCCCCCCCOCCCCCCCCCCCC,-34.8%,-15.6%,-20%,-64%,5.05%,-17.1%
CCCC1=C(OC)C(=O)c2c(C)cc(Cl)nc2C1=O,48.5%,48.2%,86.2% (active),78.8% (active),87.5% (active),38.9%
O=C(O)C1CSC2(CCCN(Cc3ccccc3)C2)N1 (stereo unspecified),-17.7%,-29.4%,-5.85%,-3.7%,-17.1%,5.2%
CC1CC[N-]CC1.CC1CC[N-]CC1.[Cl][Pt+2][Cl],-19.9%,-6.7%,-17.6%,-34%,-2.2%,5.8%
CC12CCC(CC1)C(C)(C)N=C(N)S2,-3.1%,-10.8%,-2.75%,-18%,-11.2%,-20%
Cn1cc(S(=O)(=O)NC(=O)Nc2ccc(Cl)cc2)c(=O)c2ccc(Cl)cc21,21.6%,20.8%,23.1%,-17.5%,33.2%,8.75%
CCOC1(c2ccccc2)CCNCC1,21.9%,-0.65%,29.4%,15.7%,16.3%,12.9%
CC(C)(C)NC(=O)NCCCCCCNC(=O)NC(C)(C)C,-15.5%,-13.9%,-7.45%,-27.9%,8.05%,-7.9%
COC(=O)C(Cc1c[nH]c2ccccc12)NC(=O)c1ccccc1NC(=O)OCc1ccccc1 (stereo unspecified),5.85%,-13.1%,9.15%,-14.1%,15.1%,7.65%
CCOC(C)(C(=O)O)c1cccc2ccccc12 (stereo unspecified),-20.4%,-11%,-7.95%,0.4%,-8.8%,14.8%

Compound,growth inhibition [1],growth inhibition [2],growth inhibition [3],growth inhibition [4],growth inhibition [5],growth inhibition [6]
N=C(N)n1ncc2c1CCC/C2=N/N=C(N)N,17.5%,17.1%,13.5%,64.3%,29.9%,3.9%
CCOC(=O)C/C(C)=N/NS(=O)(=O)c1ccc(NC(C)=O)cc1,-7.6%,-19.6%,8.25%,-9.3%,-27.3%,-24.8%
O=[N+]([O-])c1ccccc1C1N2CCCCC2[C@@H]2c3[nH]c4ccccc4c3CCN12 (stereo partly specified),0.2%,-11.9%,3.3%,1.85%,3.05%,8.3%
NNC(=O)c1ccc(Cl)c(Cl)c1,-1.1%,-13.3%,-0.9%,2.85%,-16.3%,-23.8%
C[n+]1ccsn1,-0.7%,3.05%,-4.7%,37%,-19.4%,-10.4%
Cc1ccccc1OS(=O)(=O)c1ccc(Br)cc1,-4.2%,13.8%,-4.15%,-107%,24.8%,-15.8%
O=C(O)C(Cc1c[nH]c2ccccc12)Nc1ccc([N+](=O)[O-])cc1[N+](=O)[O-] (stereo unspecified),-27.7%,-3.95%,13.8%,-10.7%,3.6%,7.55%
CC(=O)C(C)C(=O)N1C(=O)N(C)C2(C)N(C)C(=O)NC12C (stereo unspecified),2.05%,-45.3%,-24.3%,8.4%,-5.8%,7.3%
CCCC(NC(=O)OCc1ccccc1)C(=O)NC(Cc1ccc(O)cc1)C(=O)O (stereo unspecified) (Cbz-[Nva]-Tyr-OH; configuration not given here),-3.5%,-0.35%,-4.2%,7%,-16.4%,10%
CCC(c1cccc(OC)c1)C(C(=O)O)c1ccc(OC)cc1 (stereo unspecified),5%,17.5%,12.6%,7.15%,7.35%,27.2%
CC(=O)/C=C/c1ccc(C)cc1,27.1%,9.9%,8.75%,4.15%,20.6%,10.7%
CN(C)CCCN1CCc2c([nH]c3ccccc23)C1c1cccnc1 (stereo unspecified),-3.35%,-14.8%,-0.45%,-0.75%,-6.2%,-21.1%
C[C@H]1C(=O)CCC2[C@]3(C)CCC4(CO)[C@@H]5CC(C)(C)C(=O)C[C@]5(C)CC[C@]4(C)C3CC[C@@]21C (stereo partly specified),-26.5%,-25.6%,-28.1%,3.35%,-40.9%,0.4%
IC1CCC2OC1CCC2I (stereo unspecified),2.8%,1.75%,-3.85%,-8.35%,-5.05%,11.8%
O=C1Nc2ccccc2C1(N1CCCCC1)N1CCCCC1,35.9%,21.9%,18.5%,7.9%,33.6%,26.6%
O=C(OCC(Cl)(Cl)Cl)N1[C@H]2C3=C(CCC3)[C@@H]([C@H]3O[C@H]32)N1C(=O)OCC(Cl)(Cl)Cl,-38.8%,-8.35%,-1.9%,20.7%,10%,2.3%
COc1cc(C)c2c(c1)C=C[C@@H]1[C@@H]2CC[C@]2(C)C(=O)CC[C@@H]12,-10.1%,3.3%,-2.55%,-48.2%,-0.05%,-3.1%
COc1cc2c(cc1Oc1c(O)c(OC)cc3c1C(C)N(C)CC3)C(C)N(C)CC2 (stereo unspecified),37.5%,-8.1%,2.4%,0.8%,2.5%,14.9%
C1=NN=C2C=C3CCc4ccccc4C3CC12 (stereo unspecified),7.45%,7.25%,-1.2%,-16.9%,-15.9%,18.6%
COCCCNC1=C(C#N)C(=O)NC2(CCCC2)S1,-35.6%,-35.5%,-18.5%,-2.65%,-30.8%,-17.2%
